# Assays:
# Assay in all cases: DAPPL (digital affinity profiling via proximity ligation, sequencing); 10 mM Tris-HCl pH 7.5, 50 mM NaCl, 1 mM DTT, 4% glycerol, room temperature, 30 min; GST-TFs on glutathione beads, 16-mer random dsDNA library, 0.1% formaldehyde crosslink after washing; high values mean tight binding
# FEV = target: T1, FEV (Homo sapiens, UniProt Q99581 1-238); conditions: protein: recombinant; tags: N-terminal GST; dsDNA, one strand shown
# T1 sequence: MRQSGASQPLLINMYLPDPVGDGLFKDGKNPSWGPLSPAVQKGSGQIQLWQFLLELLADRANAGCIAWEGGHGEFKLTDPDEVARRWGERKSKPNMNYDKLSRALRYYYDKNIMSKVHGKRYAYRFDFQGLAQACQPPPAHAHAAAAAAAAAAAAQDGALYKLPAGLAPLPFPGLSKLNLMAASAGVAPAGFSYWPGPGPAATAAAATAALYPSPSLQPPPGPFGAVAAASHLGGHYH
# How it was run: (§1)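 Each value of binding signal is a hexamer's read frequency for a factor divided by the same hexamer's frequency in the tag-only sample. Barcoded, bead-captured GST fusions of human transcription factors made in yeast were pooled with that sample and incubated with 200 nmole of a random double-stranded 16-mer DNA library in Tris/NaCl/DTT/glycerol buffer at room temperature for 30 min. Washing, 0.1% formaldehyde crosslinking, proximity ligation, PCR and Illumina NextSeq500 sequencing followed.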
# ETV5 = ETV5 (Homo sapiens, UniProt P41161 1-510); conditions: protein: recombinant; tags: N-terminal GST; dsDNA, one strand shown
# Chain of ETV5 (P41161 whole entry): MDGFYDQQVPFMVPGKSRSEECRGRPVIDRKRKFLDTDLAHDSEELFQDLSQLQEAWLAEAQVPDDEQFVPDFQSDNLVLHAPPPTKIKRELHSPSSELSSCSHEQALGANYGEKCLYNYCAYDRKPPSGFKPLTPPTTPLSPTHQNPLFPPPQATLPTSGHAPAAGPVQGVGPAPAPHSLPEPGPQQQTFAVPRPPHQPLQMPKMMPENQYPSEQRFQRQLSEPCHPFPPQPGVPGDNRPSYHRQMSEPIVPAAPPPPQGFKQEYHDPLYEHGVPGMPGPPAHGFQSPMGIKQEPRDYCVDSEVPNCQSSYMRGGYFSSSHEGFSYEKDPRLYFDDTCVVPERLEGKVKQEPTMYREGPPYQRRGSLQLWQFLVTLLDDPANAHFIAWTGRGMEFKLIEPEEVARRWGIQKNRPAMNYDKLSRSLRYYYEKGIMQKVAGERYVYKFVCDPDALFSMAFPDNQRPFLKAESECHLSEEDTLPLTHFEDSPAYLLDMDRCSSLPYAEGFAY
# How it was run: as §1
# HSF1 = HSF1 (Homo sapiens, UniProt Q00613 1-529); conditions: protein: recombinant; tags: N-terminal GST; chain copies: 3; dsDNA, one strand shown
# Chain of HSF1 (Q00613 whole entry): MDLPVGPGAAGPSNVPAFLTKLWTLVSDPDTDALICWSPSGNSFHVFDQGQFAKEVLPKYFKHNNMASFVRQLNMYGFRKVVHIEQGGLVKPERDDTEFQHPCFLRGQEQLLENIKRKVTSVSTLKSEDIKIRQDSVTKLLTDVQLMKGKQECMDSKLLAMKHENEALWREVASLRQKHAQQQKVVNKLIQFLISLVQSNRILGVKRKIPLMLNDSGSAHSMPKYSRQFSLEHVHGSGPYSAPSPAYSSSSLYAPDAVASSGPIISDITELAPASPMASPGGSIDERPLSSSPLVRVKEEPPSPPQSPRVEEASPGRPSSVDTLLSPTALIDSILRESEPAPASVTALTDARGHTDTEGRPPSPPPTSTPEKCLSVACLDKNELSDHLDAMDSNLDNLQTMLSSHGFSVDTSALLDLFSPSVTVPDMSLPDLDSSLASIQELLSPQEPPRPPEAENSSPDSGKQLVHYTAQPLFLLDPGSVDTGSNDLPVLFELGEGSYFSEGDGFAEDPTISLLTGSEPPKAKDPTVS
# How it was run: as §1
# SPIC = target: T2, SPIC (Homo sapiens, UniProt Q8N5J4 1-248); conditions: protein: recombinant; tags: N-terminal GST; dsDNA, one strand shown
# T2 sequence: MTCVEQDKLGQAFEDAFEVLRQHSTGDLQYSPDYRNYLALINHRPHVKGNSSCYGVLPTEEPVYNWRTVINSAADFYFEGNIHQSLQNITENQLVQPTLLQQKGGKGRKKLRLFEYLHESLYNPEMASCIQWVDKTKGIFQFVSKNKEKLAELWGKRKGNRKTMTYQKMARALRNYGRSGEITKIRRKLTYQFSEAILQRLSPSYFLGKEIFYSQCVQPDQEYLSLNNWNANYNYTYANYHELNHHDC
# How it was run: as §1
# ELF4 = ELF4 (Homo sapiens, UniProt Q99607 1-663); conditions: protein: recombinant; tags: N-terminal GST; dsDNA, one strand shown
# Chain of ELF4 (Q99607 whole entry): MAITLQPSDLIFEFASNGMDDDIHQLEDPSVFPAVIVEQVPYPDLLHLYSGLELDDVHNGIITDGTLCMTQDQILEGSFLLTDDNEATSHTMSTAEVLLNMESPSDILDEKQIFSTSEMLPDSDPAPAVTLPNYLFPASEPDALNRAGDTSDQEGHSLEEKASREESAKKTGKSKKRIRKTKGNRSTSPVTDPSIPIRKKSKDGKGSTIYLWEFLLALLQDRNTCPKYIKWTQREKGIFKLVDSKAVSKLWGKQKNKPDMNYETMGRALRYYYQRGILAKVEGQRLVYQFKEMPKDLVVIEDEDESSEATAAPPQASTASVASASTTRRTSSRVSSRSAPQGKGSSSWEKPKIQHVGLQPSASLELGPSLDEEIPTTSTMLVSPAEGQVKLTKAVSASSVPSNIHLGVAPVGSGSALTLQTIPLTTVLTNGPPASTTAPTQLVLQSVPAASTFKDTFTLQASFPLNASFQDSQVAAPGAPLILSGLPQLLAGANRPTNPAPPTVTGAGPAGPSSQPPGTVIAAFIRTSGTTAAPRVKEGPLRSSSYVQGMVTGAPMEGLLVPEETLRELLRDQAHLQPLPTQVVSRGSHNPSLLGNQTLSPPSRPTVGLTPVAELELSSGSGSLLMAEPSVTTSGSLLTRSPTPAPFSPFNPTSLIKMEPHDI
# How it was run: as §1
# ELK4 = target: T3, ELK4 (Homo sapiens, UniProt P28324-2 1-405); conditions: protein: recombinant; tags: N-terminal GST; dsDNA, one strand shown
# T3 sequence: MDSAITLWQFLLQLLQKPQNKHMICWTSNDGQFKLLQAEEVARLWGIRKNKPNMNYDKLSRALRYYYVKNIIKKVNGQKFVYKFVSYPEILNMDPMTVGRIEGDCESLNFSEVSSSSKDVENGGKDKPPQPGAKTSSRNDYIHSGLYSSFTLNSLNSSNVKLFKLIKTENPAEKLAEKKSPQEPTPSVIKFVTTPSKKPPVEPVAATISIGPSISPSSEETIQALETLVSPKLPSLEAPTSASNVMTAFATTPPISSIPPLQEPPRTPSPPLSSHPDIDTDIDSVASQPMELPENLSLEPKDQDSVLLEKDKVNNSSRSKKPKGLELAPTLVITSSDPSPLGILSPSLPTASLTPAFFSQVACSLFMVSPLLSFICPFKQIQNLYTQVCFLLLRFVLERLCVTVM
# How it was run: as §1
# ETV2 = target: T4, ETV2 (Homo sapiens, UniProt O00321 1-342); conditions: protein: recombinant; tags: N-terminal GST; dsDNA, one strand shown
# T4 sequence: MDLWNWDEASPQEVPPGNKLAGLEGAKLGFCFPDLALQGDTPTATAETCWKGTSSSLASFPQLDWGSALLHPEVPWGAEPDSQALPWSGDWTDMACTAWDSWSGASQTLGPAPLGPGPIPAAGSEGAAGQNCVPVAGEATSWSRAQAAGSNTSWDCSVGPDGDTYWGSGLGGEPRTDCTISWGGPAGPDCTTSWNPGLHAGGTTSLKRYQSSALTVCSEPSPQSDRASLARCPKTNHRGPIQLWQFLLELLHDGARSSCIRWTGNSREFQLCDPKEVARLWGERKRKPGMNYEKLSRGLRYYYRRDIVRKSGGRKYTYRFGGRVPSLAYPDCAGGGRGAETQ
# How it was run: as §1
# ELF3 = target: T5, ELF3 (Homo sapiens, UniProt P78545 1-371); conditions: protein: recombinant; tags: N-terminal GST; dsDNA, one strand shown
# T5 sequence: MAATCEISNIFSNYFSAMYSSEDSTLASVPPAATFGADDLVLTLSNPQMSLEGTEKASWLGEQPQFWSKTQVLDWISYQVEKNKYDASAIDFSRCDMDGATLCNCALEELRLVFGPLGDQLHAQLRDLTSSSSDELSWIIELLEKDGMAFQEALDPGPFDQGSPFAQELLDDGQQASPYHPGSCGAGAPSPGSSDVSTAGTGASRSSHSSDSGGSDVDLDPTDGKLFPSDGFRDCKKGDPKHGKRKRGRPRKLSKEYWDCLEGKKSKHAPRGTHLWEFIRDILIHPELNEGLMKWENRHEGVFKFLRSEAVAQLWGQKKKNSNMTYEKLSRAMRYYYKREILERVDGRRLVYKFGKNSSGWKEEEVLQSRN
# How it was run: as §1
# CRX = CRX (Homo sapiens, UniProt O43186 1-299); conditions: protein: recombinant; tags: N-terminal GST; dsDNA, one strand shown
# Chain of CRX (O43186 whole entry): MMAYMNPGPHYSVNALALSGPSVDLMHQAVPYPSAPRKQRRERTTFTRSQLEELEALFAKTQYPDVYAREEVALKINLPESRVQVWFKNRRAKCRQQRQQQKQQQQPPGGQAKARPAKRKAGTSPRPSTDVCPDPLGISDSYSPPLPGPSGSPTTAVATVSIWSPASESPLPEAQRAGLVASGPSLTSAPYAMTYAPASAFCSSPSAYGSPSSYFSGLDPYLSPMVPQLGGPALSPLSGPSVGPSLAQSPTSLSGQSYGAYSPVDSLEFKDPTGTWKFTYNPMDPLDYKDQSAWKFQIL
# How it was run: as §1
# ETV1 = ETV1 (Homo sapiens, UniProt P50549 1-477); conditions: protein: recombinant; tags: N-terminal GST; dsDNA, one strand shown
# Chain of ETV1 (P50549 whole entry): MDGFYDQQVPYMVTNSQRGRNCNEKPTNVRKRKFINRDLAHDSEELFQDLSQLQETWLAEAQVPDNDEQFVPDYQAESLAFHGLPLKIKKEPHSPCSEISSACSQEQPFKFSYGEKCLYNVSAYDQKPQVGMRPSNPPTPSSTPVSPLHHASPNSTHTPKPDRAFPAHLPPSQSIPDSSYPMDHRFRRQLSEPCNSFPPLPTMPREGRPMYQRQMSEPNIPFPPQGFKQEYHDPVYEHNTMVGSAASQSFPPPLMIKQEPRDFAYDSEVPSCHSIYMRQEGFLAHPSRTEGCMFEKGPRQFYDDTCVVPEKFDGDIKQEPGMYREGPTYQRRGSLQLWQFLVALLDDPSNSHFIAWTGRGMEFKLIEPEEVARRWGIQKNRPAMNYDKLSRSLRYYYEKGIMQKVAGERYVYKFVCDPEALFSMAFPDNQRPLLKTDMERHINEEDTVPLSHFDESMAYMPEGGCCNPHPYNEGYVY
# How it was run: as §1
# ERF = target: T6, ERF (Homo sapiens, UniProt P50548 1-548); conditions: protein: recombinant; tags: N-terminal GST; dsDNA, one strand shown
# T6 sequence: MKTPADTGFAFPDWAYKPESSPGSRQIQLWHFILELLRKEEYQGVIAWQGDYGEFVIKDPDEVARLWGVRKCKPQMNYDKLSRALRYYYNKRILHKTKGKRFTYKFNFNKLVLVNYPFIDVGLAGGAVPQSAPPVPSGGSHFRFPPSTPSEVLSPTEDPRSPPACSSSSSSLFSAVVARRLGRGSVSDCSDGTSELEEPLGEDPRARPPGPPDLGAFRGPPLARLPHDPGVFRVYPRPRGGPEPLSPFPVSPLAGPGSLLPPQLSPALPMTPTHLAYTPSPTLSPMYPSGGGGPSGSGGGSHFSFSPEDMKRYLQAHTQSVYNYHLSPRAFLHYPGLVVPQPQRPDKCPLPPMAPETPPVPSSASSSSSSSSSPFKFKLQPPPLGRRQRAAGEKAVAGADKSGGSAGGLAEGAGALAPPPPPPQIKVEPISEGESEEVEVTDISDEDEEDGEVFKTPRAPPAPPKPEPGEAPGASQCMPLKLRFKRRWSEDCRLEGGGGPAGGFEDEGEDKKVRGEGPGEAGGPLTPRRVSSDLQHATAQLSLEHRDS
# How it was run: as §1
# ETV3L = target: T7, ETV3L (Homo sapiens, UniProt Q6ZN32 1-361); conditions: protein: recombinant; tags: N-terminal GST; dsDNA, one strand shown
# T7 sequence: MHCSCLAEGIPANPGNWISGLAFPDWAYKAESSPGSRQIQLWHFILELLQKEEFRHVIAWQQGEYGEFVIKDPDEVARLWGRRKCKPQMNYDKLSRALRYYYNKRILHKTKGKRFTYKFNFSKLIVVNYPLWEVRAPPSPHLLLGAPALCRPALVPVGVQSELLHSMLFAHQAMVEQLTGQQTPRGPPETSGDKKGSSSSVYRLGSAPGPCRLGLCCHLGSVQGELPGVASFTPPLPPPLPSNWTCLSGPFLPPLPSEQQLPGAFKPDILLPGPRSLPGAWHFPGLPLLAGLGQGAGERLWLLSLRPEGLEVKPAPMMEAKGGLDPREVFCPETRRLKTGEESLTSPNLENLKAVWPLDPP
# How it was run: as §1
# ETS2 = target: T8, ETS2 (Homo sapiens, UniProt P15036 1-469); conditions: protein: recombinant; tags: N-terminal GST; dsDNA, one strand shown
# T8 sequence: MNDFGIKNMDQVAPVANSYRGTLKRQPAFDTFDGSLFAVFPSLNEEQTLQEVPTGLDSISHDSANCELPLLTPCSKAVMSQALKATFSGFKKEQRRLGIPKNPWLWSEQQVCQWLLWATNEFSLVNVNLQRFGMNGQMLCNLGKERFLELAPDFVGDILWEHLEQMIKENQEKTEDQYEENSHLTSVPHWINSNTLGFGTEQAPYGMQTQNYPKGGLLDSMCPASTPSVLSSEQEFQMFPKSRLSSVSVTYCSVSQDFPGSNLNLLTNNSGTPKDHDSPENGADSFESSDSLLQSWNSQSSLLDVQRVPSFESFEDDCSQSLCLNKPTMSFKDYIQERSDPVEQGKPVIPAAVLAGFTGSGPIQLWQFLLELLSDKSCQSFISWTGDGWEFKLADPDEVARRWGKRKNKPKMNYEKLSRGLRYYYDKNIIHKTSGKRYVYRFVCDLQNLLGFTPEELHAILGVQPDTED
# How it was run: as §1
# SPDEF = target: T9, SPDEF (Homo sapiens, UniProt O95238 1-335); conditions: protein: recombinant; tags: N-terminal GST; dsDNA, one strand shown
# T9 sequence: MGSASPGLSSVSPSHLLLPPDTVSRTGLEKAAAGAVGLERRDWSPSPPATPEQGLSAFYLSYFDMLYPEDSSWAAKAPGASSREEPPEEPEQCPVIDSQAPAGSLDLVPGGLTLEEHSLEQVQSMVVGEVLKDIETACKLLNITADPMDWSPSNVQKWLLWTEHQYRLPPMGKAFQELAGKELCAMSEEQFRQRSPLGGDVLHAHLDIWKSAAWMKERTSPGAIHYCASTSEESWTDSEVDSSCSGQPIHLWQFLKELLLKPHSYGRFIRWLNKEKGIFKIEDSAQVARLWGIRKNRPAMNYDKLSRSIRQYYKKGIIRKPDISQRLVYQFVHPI
# How it was run: as §1
# ETV7 = target: T10, ETV7 (Homo sapiens, UniProt Q9Y603 1-341); conditions: protein: recombinant; tags: N-terminal GST; dsDNA, one strand shown
# T10 sequence: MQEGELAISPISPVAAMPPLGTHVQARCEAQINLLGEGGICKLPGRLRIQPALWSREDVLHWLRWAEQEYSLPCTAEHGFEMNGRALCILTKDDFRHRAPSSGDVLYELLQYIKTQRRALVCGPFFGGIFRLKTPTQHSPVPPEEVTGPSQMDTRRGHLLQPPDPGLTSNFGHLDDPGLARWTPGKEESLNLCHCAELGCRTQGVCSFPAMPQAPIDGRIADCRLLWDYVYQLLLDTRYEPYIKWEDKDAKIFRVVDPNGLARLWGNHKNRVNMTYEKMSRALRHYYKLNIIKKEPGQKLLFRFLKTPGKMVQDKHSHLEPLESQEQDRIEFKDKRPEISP
# How it was run: as §1
# ELF5 = target: T11, ELF5 (Homo sapiens, UniProt Q9UKW6-2 1-255); conditions: protein: recombinant; tags: N-terminal GST; dsDNA, one strand shown
# T11 sequence: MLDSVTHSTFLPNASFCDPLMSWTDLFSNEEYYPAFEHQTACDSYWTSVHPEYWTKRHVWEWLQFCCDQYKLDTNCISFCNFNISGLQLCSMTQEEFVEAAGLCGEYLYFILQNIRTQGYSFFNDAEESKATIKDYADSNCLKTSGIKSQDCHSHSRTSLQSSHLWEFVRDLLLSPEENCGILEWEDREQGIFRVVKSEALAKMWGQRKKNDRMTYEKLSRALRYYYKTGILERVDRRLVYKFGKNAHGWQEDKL
# How it was run: as §1
# ETV3 = target: T12, ETV3 (Homo sapiens, UniProt P41162-2 1-143); conditions: protein: recombinant; tags: N-terminal GST; dsDNA, one strand shown
# T12 sequence: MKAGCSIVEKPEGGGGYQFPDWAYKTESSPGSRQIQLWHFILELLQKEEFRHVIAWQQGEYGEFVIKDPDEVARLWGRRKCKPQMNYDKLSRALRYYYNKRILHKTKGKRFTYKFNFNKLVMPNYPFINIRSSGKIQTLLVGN
# How it was run: as §1
# ETV6 = ETV6 (Homo sapiens, UniProt P41212 1-452); conditions: protein: recombinant; tags: N-terminal GST; dsDNA, one strand shown
# Chain of ETV6 (P41212 whole entry): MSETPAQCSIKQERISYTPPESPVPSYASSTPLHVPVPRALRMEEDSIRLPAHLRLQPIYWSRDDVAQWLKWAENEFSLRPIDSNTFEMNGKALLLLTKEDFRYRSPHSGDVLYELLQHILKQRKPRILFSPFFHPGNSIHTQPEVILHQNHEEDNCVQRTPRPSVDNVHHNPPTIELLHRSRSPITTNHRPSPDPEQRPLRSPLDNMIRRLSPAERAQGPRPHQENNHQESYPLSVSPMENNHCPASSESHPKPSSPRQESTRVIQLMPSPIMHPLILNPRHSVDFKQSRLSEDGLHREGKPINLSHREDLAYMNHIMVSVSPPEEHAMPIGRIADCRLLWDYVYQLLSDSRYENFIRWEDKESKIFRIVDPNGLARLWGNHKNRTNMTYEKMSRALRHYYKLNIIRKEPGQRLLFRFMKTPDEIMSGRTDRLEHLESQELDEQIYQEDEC
# How it was run: as §1
sequence,measurement,setting,value
CAATTC,binding signal,FEV,"1.24 fold enrichment (6-mer frequency, TF over GST control)"
same,binding signal,ETV5,"1.37 fold enrichment (6-mer frequency, TF over GST control)"
same,binding signal,HSF1,"1.19 fold enrichment (6-mer frequency, TF over GST control)"
same,binding signal,SPIC,"1.16 fold enrichment (6-mer frequency, TF over GST control)"
same,binding signal,ELF4,"1.31 fold enrichment (6-mer frequency, TF over GST control)"
same,binding signal,ELK4,"1.25 fold enrichment (6-mer frequency, TF over GST control)"
same,binding signal,ETV2,"1.39 fold enrichment (6-mer frequency, TF over GST control)"
same,binding signal,ELF3,"1.34 fold enrichment (6-mer frequency, TF over GST control)"
same,binding signal,CRX,"1.07 fold enrichment (6-mer frequency, TF over GST control)"
same,binding signal,ETV1,"1.21 fold enrichment (6-mer frequency, TF over GST control)"
same,binding signal,ERF,"1.26 fold enrichment (6-mer frequency, TF over GST control)"
same,binding signal,ETV3L,"1.27 fold enrichment (6-mer frequency, TF over GST control)"
same,binding signal,ETS2,"1.24 fold enrichment (6-mer frequency, TF over GST control)"
same,binding signal,SPDEF,"1.33 fold enrichment (6-mer frequency, TF over GST control)"
same,binding signal,ETV7,"1.24 fold enrichment (6-mer frequency, TF over GST control)"
same,binding signal,ELF5,"1.25 fold enrichment (6-mer frequency, TF over GST control)"
same,binding signal,ETV3,"1.31 fold enrichment (6-mer frequency, TF over GST control)"
same,binding signal,ETV6,"1.16 fold enrichment (6-mer frequency, TF over GST control)"

# Reference: paper PMC7862700, “An all-to-all approach to the identification of sequence-specific readers for epigenetic DNA modifications on cytosine”
